For one test, the target named is T1, GNAZ 2-355 G-alpha (domain begin residue: 2, domain end residue: 355), P19086.
T1 chain: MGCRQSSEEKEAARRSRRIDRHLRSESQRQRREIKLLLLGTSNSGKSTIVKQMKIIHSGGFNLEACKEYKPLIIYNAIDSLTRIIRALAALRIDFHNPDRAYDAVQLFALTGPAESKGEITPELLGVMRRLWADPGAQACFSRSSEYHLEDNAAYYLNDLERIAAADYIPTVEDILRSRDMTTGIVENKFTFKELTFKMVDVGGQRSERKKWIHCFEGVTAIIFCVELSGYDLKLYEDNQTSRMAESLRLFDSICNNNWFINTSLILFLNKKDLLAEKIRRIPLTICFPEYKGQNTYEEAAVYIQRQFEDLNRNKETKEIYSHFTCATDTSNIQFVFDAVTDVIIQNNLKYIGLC
Nature of the test: phage ELISA signal ratio (GST-PRM binding over GST background); higher = stronger binding of peptide-phage to the PRM. Put shortly:
(§1)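 Approximately 48 individual clones from selection rounds 4 and 5 were tested by phage ELISA, and those scoring positive were sequenced. They came from five rounds of selecting an M13 phage library of randomized, cysteine-free, glycine-flanked hexadecapeptides on the gene-8 major coat protein against human peptide recognition domains fused to the C-terminus of glutathione S-transferase (GST) in 96-well plates. Each figure in the table is the ELISA signal on the GST-domain fusion relative to the signal on GST alone.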
A general note: ELISA stands for enzyme-linked immunosorbent assay.
Sequence of GNAI1 2-354 G-alpha (domain begin residue: 2, domain end residue: 354), P63096 (P63096 whole entry): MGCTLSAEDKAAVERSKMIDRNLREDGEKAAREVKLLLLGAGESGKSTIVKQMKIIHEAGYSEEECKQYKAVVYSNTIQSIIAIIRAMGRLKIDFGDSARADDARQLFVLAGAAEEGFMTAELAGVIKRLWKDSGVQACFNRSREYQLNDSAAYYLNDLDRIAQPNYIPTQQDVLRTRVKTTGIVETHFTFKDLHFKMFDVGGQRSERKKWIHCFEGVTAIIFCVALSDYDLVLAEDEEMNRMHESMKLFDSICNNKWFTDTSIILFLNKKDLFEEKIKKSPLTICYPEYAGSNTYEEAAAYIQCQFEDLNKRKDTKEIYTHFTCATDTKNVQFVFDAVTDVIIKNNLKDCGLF
Sequence of HSPA8 394-614 HSP70 (domain begin residue: 394, domain end residue: 614), P11142 (P11142 whole entry, looked up, tested part not stated): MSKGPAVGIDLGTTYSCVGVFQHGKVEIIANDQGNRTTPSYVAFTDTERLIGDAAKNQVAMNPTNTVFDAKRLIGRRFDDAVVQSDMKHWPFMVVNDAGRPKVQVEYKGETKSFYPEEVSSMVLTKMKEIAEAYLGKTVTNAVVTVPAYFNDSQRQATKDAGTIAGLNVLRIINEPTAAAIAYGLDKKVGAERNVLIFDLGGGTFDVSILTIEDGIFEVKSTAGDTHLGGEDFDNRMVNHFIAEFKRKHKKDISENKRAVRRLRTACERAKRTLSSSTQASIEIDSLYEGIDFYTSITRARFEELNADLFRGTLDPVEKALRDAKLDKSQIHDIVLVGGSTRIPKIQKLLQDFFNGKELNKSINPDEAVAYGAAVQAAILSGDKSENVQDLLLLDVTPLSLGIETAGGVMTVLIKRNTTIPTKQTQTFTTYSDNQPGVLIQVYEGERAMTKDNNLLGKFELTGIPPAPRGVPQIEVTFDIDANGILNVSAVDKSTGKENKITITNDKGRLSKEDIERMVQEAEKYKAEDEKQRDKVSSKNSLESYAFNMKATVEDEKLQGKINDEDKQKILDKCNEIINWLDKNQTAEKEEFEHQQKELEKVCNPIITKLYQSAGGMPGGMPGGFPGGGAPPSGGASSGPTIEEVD
Sequence of HSPA9 438-651 HSP70 (domain begin residue: 438, domain end residue: 651), P38646 (P38646 whole entry): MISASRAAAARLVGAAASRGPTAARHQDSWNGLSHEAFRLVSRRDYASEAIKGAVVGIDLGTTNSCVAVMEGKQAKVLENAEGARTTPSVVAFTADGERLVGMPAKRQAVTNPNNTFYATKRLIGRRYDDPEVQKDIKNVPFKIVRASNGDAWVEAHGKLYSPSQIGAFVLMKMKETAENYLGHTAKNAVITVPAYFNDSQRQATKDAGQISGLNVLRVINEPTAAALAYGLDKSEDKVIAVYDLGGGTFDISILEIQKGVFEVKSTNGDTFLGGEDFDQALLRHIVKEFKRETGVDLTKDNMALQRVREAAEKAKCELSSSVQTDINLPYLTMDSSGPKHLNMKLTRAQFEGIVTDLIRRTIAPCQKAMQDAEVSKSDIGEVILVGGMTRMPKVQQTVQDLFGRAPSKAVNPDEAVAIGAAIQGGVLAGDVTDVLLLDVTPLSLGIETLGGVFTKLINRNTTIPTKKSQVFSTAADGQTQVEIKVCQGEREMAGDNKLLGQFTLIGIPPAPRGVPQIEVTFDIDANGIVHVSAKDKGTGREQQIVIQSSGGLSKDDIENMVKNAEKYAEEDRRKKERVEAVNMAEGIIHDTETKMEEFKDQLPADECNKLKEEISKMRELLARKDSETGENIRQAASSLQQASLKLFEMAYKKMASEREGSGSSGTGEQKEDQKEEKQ
As to EDSGLEWFMQWSHGYV, the “phage ELISA signal ratio” value worked out at 13.9.

Take WETWFEQKEVLIDAYY: the “phage ELISA signal ratio” value was 14.6. Take WRWDEYDHQFVEEVQM: the “phage ELISA signal ratio” value was determined as 25.2.

Take SMEWWSKGDVSLIDIS: the “phage ELISA signal ratio” value is 4.45. Same read-out and setting: as for DMTRAVFWEFWDHLDV, the figure is 7.78. On the same count and under the same terms, as for PGSENEAEYWFNIMRQ, the figure is 19.7. The same measure, in the same setting: as for WVWDYSQDQWVPASVQ, the figure is 17.2; as for DVPPLWMMAEYSFPWE, 5.11; as for HAWWYNENLDQWVDTS, 16.7.

Turning to EWSWSDSMHQFMNENT, the “phage ELISA signal ratio” value worked out at 27.6. Same read-out and setting: the result for MPFDHWTMDDVEMLVL reads 17.5; that for HDVEPIWSMPWWQMDY, 17.6. On to WSLMDDVSPWWEMEQI, for which the “phage ELISA signal ratio” value is 20.5.

Regarding VSYEWWMPGDTQMMEV, the “phage ELISA signal ratio” value came to 11.2. As for QWEFEHDATLLVLEQM, the “phage ELISA signal ratio” value was 26.5. The same measure, in the same setting: the result for HEEGMAEQWFWLHFAP reads 11.9; that for NEWDIPLLDLTMLPWA, 8.79. As for GNHIWYWDQDEKLLEL, the “phage ELISA signal ratio” value is 30.4.

For the molecule QWPTYSQWMTRDEILI, the “phage ELISA signal ratio” value stood at 3.11. As for PQQHFWEMDVPMIQLW, the “phage ELISA signal ratio” value amounted to 8.66. The same measure, in the same setting: as for MLPFQDWYTQDDVLMN, the figure is 17.6.

Regarding SPPQDVPPLWEYYHIW, the “phage ELISA signal ratio” value was determined as 32.1.

With DVEPLWSQWVTWDWQE, the “phage ELISA signal ratio” value worked out at 11.1.

For a further test, the target named is GNAI1 2-354 G-alpha (domain begin residue: 2, domain end residue: 354), P63096. Described as above. Put shortly:
as §1
In the case of SVPWYSEPWAIDMMSF, the “phage ELISA signal ratio” value worked out at 49.6. Take WWEAPWAMEMLDEETG: the “phage ELISA signal ratio” value came to 16.6.

With IPDWLVDYEWGQWVEG, the “phage ELISA signal ratio” value was 31.6. For the molecule YHDTGLSNEWFMIRYF, the “phage ELISA signal ratio” value is 18. For the molecule DAHWWEEPWFIKSQEE, the “phage ELISA signal ratio” value is 13.8. For the molecule IVVGDWENEWFAHLVK, the “phage ELISA signal ratio” value was determined as 4.48.

A further test addresses HSPA9 438-651 HSP70 (domain begin residue: 438, domain end residue: 651), P38646. The description is as above. The gist of the method:
as §1
Regarding TVSVTNIDMDMLSFLL, the “phage ELISA signal ratio” value was determined as 15. Still for that read-out and setting: the result for VPWGDAQFSWPVEWMI reads 8.49; that for VMTLTELQDWLNAAYV, 15; that for YQMTDWTTWEHFMHMT, 6.13. Still for that read-out and setting: as for FYIYDTWVEWPPVVTV, the figure is 6.36; as for ALEMTMEQWTYFLQEW, 10.8; as for QVAMSEQSLNYFLTLL, 3.89.

Another test concerns the target T2, HOMER1 1-163 WH1 (domain begin residue: 1, domain end residue: 163), Q86YM7.
T2 chain: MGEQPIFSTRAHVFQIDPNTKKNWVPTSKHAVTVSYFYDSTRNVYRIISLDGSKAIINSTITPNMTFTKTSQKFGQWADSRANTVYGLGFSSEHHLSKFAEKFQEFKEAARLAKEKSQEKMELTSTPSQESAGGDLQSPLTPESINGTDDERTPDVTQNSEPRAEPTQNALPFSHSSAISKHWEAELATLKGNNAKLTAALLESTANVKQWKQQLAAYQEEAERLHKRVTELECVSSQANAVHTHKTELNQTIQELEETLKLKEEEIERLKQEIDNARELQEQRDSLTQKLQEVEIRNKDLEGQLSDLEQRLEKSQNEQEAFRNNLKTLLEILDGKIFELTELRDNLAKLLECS
The test is described as above. Put shortly:
as §1
Consider NWWHSDLQPPQEWQDE, for which the “phage ELISA signal ratio” value is 4.77. Consider MEVMPPQGFQDAFLST, for which the “phage ELISA signal ratio” value worked out at 4.78.

The next test concerns the target HSPA8 394-614 HSP70 (domain begin residue: 394, domain end residue: 614), P11142. The test is described as above. The gist of the method: as §1
For DAEMQDFIMAWWPELV, the “phage ELISA signal ratio” value stood at 8.68.

For the molecule SLDQSDIRHIFYWMEW, the “phage ELISA signal ratio” value worked out at 10.4.

In the case of PDVLQQLWEAMRSENW, the “phage ELISA signal ratio” value worked out at 20.4.

QHMHFVMLDEIMYGMW: the “phage ELISA signal ratio” value stood at 23.6. On the same count and under the same terms, the result for YNELEPEVAAWWWQYV reads 8.35.

Another test concerns the target T3, HOMER3 1-118 WH1 (domain begin residue: 1, domain end residue: 118), Q9NSC5.
T3 chain: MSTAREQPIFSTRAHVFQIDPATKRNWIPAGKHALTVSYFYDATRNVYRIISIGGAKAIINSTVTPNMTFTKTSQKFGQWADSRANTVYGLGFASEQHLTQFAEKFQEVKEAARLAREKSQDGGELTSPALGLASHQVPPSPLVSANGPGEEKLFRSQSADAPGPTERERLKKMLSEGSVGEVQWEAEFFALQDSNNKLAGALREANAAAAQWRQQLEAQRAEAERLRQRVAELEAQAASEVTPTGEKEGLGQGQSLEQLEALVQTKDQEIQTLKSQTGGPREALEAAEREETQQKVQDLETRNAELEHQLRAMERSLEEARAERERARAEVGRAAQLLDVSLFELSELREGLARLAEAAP
Described as above. The gist of the method: as §1
In the case of RQYKWWEWLVVQQPKA, the “phage ELISA signal ratio” value is 5.84. TQAFQHDHFWESLVMF: the “phage ELISA signal ratio” value is 4.73. Still for that read-out and setting: the result for YHYIAEVPEQFVDMHR reads 10.5.

For the next test, the target named is T4, HOMER2 1-111 WH1 (domain begin residue: 1, domain end residue: 111), Q9NSB8.
T4 chain: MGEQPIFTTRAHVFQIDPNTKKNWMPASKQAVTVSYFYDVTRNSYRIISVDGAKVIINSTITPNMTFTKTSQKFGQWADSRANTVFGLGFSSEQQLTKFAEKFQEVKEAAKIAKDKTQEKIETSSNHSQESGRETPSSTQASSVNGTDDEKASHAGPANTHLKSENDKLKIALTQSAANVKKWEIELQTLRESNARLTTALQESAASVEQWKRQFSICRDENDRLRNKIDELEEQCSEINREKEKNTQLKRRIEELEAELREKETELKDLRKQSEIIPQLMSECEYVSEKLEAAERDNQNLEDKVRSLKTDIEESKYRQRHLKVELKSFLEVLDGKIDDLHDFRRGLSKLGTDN
The test is described as above. The gist of the method: as §1
As for SDWLSTVWEHPMDWGA, the “phage ELISA signal ratio” value stood at 13.5. The same measure, in the same setting: as for HWVIPWETVPAPHEFH, the figure is 15.2; as for WEEWTNWASPPHEYRF, 10.2; as for WGSLDWEVALKPPVEF, 17.9. On the same count and under the same terms, as for YRYIAEVPEQFVDMHR, the figure is 15.5; as for SHITLIHEPPYGWTTN, 14.3.

The target in another test is T5, HNF4A 148-377 Hormone_recep (domain begin residue: 148, domain end residue: 377), P41235.
T5 chain: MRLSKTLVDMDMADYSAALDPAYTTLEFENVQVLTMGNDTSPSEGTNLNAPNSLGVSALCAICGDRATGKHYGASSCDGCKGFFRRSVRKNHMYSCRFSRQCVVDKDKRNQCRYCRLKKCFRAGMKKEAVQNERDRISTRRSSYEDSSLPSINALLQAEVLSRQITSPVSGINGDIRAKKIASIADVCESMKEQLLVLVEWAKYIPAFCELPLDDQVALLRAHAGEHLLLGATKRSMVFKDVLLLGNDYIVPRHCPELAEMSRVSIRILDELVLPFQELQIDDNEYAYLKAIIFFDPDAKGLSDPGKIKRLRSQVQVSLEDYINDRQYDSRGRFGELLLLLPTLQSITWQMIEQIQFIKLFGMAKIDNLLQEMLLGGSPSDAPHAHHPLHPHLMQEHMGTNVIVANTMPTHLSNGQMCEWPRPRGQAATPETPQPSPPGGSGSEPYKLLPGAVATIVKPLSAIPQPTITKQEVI
The description is as above. Put shortly: as §1
On to DWQGDHVHFWDLITME, for which the “phage ELISA signal ratio” value amounted to 10.8.

In a further test the target is T6, GNA14 2-355 G-alpha (domain begin residue: 2, domain end residue: 355), O95837.
T6 chain: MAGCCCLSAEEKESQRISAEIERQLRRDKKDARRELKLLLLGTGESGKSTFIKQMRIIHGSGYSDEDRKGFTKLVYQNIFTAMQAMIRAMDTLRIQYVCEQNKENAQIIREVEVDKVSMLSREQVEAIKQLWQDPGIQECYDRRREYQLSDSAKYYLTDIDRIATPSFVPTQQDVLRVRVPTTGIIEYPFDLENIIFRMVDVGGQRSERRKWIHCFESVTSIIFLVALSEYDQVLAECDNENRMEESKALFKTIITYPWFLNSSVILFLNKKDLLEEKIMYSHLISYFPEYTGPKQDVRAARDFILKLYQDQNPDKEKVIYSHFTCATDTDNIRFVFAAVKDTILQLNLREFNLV
Described as above. Put shortly:
as §1
DGDVQKWGPYYSFTQQ: the “phage ELISA signal ratio” value is 28.9.

Another test addresses T7, GNAQ 2-359 G-alpha (domain begin residue: 2, domain end residue: 359), P50148.
T7 chain: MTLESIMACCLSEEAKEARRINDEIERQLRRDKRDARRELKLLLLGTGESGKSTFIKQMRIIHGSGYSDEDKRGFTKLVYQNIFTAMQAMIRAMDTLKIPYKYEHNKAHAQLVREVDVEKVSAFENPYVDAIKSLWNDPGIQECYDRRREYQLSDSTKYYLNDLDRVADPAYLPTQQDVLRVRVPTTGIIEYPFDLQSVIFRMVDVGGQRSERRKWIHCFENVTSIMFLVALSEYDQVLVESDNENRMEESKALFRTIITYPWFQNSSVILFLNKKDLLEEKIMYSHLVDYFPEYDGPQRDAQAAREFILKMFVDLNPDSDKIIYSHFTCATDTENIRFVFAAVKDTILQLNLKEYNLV
Described as above. Put shortly: as §1
Take AWQISEEWKVREAYQQ: the “phage ELISA signal ratio” value was found to be 25.5. On the same count and under the same terms, the result for ITAEWQAREEYKLRVQ reads 29.2.

The next test deals with HGS 1-154 VHS (domain begin residue: 1, domain end residue: 154), O14964. The description is as above. Put shortly: as §1
Sequence of HGS 1-154 VHS (domain begin residue: 1, domain end residue: 154), O14964 (O14964 whole entry): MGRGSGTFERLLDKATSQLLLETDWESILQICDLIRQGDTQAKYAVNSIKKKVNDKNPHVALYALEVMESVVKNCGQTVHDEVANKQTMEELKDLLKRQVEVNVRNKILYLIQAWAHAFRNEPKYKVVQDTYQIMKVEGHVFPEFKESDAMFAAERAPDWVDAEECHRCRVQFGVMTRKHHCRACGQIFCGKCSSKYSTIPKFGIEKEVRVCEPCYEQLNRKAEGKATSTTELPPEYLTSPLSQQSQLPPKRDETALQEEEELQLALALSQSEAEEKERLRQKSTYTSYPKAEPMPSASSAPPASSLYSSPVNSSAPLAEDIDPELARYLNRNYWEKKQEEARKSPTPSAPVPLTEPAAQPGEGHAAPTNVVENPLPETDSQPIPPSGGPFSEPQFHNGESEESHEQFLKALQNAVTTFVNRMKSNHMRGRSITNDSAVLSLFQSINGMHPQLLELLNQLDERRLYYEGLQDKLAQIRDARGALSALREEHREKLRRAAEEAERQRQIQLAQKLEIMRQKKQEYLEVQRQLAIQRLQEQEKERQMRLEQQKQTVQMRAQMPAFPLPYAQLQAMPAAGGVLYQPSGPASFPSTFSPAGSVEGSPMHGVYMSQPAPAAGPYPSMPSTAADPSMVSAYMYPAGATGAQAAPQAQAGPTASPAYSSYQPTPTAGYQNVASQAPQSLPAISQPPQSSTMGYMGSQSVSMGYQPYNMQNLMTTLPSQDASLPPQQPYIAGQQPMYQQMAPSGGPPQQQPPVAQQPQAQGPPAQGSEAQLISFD
PNHWFVIPIGEWYQKI: the “phage ELISA signal ratio” value is 15.9.

The record behind these values is the supplement of paper PMC7724964.
